From PubChem BioAssay
Gal4-VP16 FLuc – Gal4-VP16 reporter inhibition counter-screen. Drosophila S2 Gal4-VP16 UAS-luciferase, luminescence, 20 h. Potency, µM (titrated, usually from 53.6 µM), without a hit: at the highest dose activity, negative = inhibition, actives largely listed as inhibitors. actives 3.5% (n = 310,000);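 further: Gal4-VP16 expression switched on by copper sulfate through the metallothionein promoter; potency means the concentration at half of the fitted maximal effect; on the % scale 0 is the no-effect control and ±100 the full control effect; nearly all actives have a fitted effect of over 50% in size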
SW480 rerep – inducers of DNA re-replication in SW480 colon cancer cells. SW480 DNA re-replication, Hoechst DNA content imaging, 48 h. Potency, µM (series often up to 46.1 µM), for inactives: at the highest dose re-replication activation, most hits filed as activators. actives 1.8% (n = 340,000). AID 624297; further: potency means the concentration at half of the fitted maximal effect; % of control where 0% means no effect; nearly all actives have a fitted effect of over 55% in size
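Cells (250 per well) received 23 nL compound or DMSO by pin tool and were kept 48 hr at 37 C, 5% CO2. Nuclei were then stained with Hoechst for 40 min and scanned for DNA content.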
RORgamma inh – ROR gamma (mouse) transcription inhibition. Drosophila S2 Gal4-RORgamma UAS-luciferase reporter, 20 h. P51450. Potency, µM (series often up to 53.6 µM), without a hit: top-dose activity change, negative = inhibition, actives largely listed as inhibitors. actives 5.4% (n = 310,000); further: potency means the concentration at half of the fitted maximal effect; on the % scale 0 is the no-effect control and ±100 the full control effect; nearly all actives have a fitted effect of over 60% in size
Target sequence (P51450 whole entry, looked up, the tested form may be a part): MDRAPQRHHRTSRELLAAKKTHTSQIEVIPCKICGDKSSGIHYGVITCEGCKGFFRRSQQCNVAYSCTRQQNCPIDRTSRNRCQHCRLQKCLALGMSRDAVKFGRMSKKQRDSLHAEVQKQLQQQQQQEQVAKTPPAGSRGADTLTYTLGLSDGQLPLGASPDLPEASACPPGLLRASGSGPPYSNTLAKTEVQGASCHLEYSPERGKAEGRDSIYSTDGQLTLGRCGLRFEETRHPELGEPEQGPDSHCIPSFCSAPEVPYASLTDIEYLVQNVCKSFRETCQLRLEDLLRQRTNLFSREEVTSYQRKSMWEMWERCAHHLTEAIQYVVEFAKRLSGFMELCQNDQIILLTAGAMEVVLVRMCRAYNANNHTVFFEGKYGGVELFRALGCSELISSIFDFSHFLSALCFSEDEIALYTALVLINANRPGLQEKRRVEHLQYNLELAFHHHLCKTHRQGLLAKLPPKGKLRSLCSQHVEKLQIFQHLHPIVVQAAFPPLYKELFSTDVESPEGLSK
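A Gal4/UAS one-hybrid system in insect cells: metallothionein-promoter Gal4–ROR gamma fusion plus Photinus luciferase reporter. Copper sulfate 700 uM final, 20 hr ambient incubation, luminescent detection after 10 min with reagent.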
Giardia killer – Giardia lamblia killing; AID 540267; activity change, % at 7.66 µM, hits read low; actives 0.15% (n = 340,000); Giardia lamblia trophozoite viability; in the data active means activity change below about -80%; inconclusive means between about -30% and that limit;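 further: parasites exposed to compound for two days anaerobically before the ATP read; on the % scale 0 is the no-effect control and ±100 the full control effect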
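Compounds were tested on trophozoites seeded at 100 cells/well and held 48 hrs at 37 deg C anaerobically. An ATP-based luminescent kit measured the remaining live cells.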
MCF10A rereplic – DNA re-replication induction in MCF 10a cells; actives 2.9% (n = 350,000); Potency, µM (titrated, usually from 46.1 µM), inactives show at the highest dose activity, positive = re-replication, usual class: activators; AID 624296; MCF 10A DNA re-replication, Hoechst nuclear intensity, 48 h; further: potency means the concentration at half of the fitted maximal effect; % of control where 0% means no effect; nearly all actives have a fitted effect of over 50% in size
BCR signal inh – blocks chronic active B-cell receptor signaling; ABC-DLBCL IkBa-CBG/CBR reporter, luminescence ratio, 4 h; Potency, µM (series often up to 46.1 µM), for inactives: top-dose activity change, negative = inhibition, most hits filed as inhibitors; actives 0.05% (n = 340,000); active means well fitted inhibition curve with a large enough effect in the signal ratio, with a control signal flat, not every such curve was filed as active; inconclusive means small, poorly fitted or top-dose-only effect, or effect the other way, or a change in a side signal; the % refers to the signal ratio;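 further: potency means the concentration at half of the fitted maximal effect; plate controls were basal doxycycline-induced cells for no effect and cells given 10 µM MG132 for full effect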
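Cell line TMD8 (human ABC DLBCL), stably expressing tet-inducible CBG68-IkBa fusion and CBR; IMDM/0.5% FBS; cpd up to 46 uM; dox induction, 4 h, 37C/5% CO2; dual luminescence; green/red ratio; MG132 control.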
Numbers without * were called inactive; ? = inconclusive; . = no result given; ! = not active in a repeat; [ ] = remark or other dose. In the library only some 8.3% were active in any assay of this set; here they are far more common. Unless noted, the call rests on the fitted dose curve; in most records, active means well fitted curve in the direction sought with a large enough effect; inconclusive means small, poorly fitted or top-dose-only effect, or another doubt; inactive means no such curve, though single readings can be large; an effect the other way counts as inactive or inconclusive.

SMILES	Gal4-VP16 FLuc	SW480 rerep	RORgamma inh	Giardia killer	MCF10A rereplic	BCR signal inh
N#CCSc1nc2ccccc2c(=O)n1C1CCCCC1	-6.9%[10 µM]	-0.2%	-12.5%	12.9	-1.1%	0.8%
O=c1cc(-c2c(F)c(F)c(F)c(F)c2F)oc2c(F)c(F)c(F)c(F)c12	3.16µM*	.	2.51µM*	.	.	?
CCN1C(=O)CC(C(C)C)N(C2CCCC2)c2nc(Nc3ccc(C(=O)NC4CCN(C)CC4)cc3OC)ncc21 (stereo not drawn)	.	0.8%[9.22 µM]	.	-19.2	?	.
COc1cc(C(=O)NCCNc2nc3cc(C)ccc3cc2C#N)cc(OC)c1OC	-9.2%	0.2%	?	4.7	11.3%	-4.7%
O=C(O)CCNC(=S)Nc1cccc(F)c1	0.2%	-4.7%	-7.2%	37.7	-1.3%	3.1%
CC(C)(C)OC(=O)[C@H](Cc1ccccc1)NC(=O)c1nc[nH]c1C(=O)NCC(=O)OCc1ccccc1	?	-0.9%	?	11.1	14.6%	15.3%
Cc1ccc(CCNC(=O)C2CCC(=O)N(CC3CCCCC3)C2)cc1 (stereo not drawn)	-4.3%	10.1%	-24.8%	-6.3	-0.2%	0.2%
O=C(Nc1nnc(SCc2ccc(F)cc2)s1)c1ccco1	3.0%	1.6%	?	20.0	0.1%	?
CC(=O)c1cccc(N(C(=O)c2csnn2)C(C(=O)NC2CCCC2)c2ccccc2)c1 (stereo not drawn)	2.7%	-9.0%	11.8%	-8.9	3.6%	-5.2%
CCCCCOC(=O)C1=C(C)NC(=O)NC1c1ccc(OC)cc1 (stereo not drawn)	3.1%	-4.4%	19.8%	24.3	2.6%	0.4%
O=C(NN1C(=O)c2ccccc2NC1c1ccco1)c1ccc(Br)cc1 (stereo not drawn)	0.3%	-14.9%	?	14.3	0.4%	0.7%
O=C(NC(=S)Nc1cccc([N+](=O)[O-])c1)C1CCCC1	?	-7.2%	12.6µM*	14.3	0.0%	?
CCSC1=N/C(=C\c2ccccc2)C(=O)N1c1ccc(OC)cc1	-5.0%	18.4µM*	10.1%	7.2	14.6µM*	-0.4%
CC(C)(C)OC(=O)NCc1ccc(CNC(=O)c2[nH]cnc2C(=O)NC2CCN(C(=O)OC(C)(C)C)CC2)cc1	.	-7.0%	.	3.1	18.4µM*	?
CCOC(=O)c1nnn(-c2nonc2N)c1-c1ccc(C)cc1	-19.0%	-1.3%	-7.3%	4.6	-2.2%	-0.7%
CC/C(C)=N\NC(=O)CNC(=O)c1ccc(Cl)cc1Cl	?	3.7%	?	10.4	0.8%	12.6µM*
Cc1cccc(SCc2noc(C(=O)NC(C)C)c2C(=O)O)c1	15.8µM*	-7.1%	?	9.7	1.1%	?
COc1ccc(C)c2sc(N(CCCN(C)C)C(=O)c3ccc(S(=O)(=O)N4CCc5ccccc5C4)cc3)nc12	.	?	.	0.3	16.4µM*	.
O=C(Nc1nc(-c2ccccn2)cs1)C1COc2ccccc2O1 (stereo not drawn)	0.199µM*	-1.8%	0.891µM*	0.6	1.8%	?
Cc1ccc(C)c(-n2sc3ccc(F)cc3c2=O)c1	.	18.4µM*	.	10.5	?	?
COc1ccc(/C=C2/SC(=S)N(CCCC(=O)Nc3cccc(O)c3)C2=O)cc1	2.51µM*	?	0.316µM*	-6.2	?	?
O=C(NCCN1CCN(c2ccccc2)CC1)c1cccn2c(=O)c3ccccc3nc12	-12.0%	-2.1%	21.1%	-1.0	12.5%	4.2%
CC(=O)C1=C(C)OC(N)=C(C#N)C1c1cccc([N+](=O)[O-])c1 (stereo not drawn)	-19.4%	-0.2%	-2.0%	-16.0	-6.0%	-2.6%
O=C1CCCC(O)=C1N=Nc1cccc(C(=O)O)c1	6.0%	-5.1%	-22.0%	12.5	0.3%	?
O=C(NC(=S)N1CCCC1)c1cccc([N+](=O)[O-])c1	0.708µM*	-15.5%	2µM*	9.0	-2.7%	-1.5%
SMILES	Gal4-VP16 FLuc	SW480 rerep	RORgamma inh	Giardia killer	MCF10A rereplic	BCR signal inh
Cc1cc(S(=O)(=O)N2CCOCC2)ccc1OCC(=O)NCC1CCCO1 (stereo not drawn)	0.9%	0.3%	-1.8%	-3.5	-4.4%	-2.7%
NNC(=O)c1oc2nc(-c3ccc(Cl)cc3)cc(-c3ccccc3)c2c1N	4.0%	23.1µM*	-22.3%	?	8.2µM*	-1.7%
O=C(O)CSc1cc(C(=O)c2ccccc2O)cn2c(=O)c3c(-c4ccccc4)csc3nc12	5.3%	?	-19.1%	-10.1	5.17µM*	18.8%
CCn1c(COc2ccccc2)nc2ccccc21	?	4.7%	?	-6.9	16.6%	15.5%
Cc1nn(C)c(C(=O)NNC(=S)Nc2ccc(F)cc2)c1[N+](=O)[O-]	?	?	7.94µM*	6.5	-1.0%	0.2%
C/C(CC(C)C)=N\Nc1ccc(S(N)(=O)=O)cc1[N+](=O)[O-]	-11.9%	-9.8%	-16.8%	-10.2	10.4%	0.4%
O=C(NCc1ccccc1Cl)C(=O)NCC(c1ccco1)N1CCOCC1 (stereo not drawn)	-2.3%	7.4%	6.6%	-19.0	0.7%	?
COc1cc(C(=S)N2CCOCC2)ccc1OC(=O)/C=C/c1ccco1	17.8µM*	17.0%	?	?	-3.5%	11.9%
Cc1ccc2oc(-c3cccc(NC(=O)c4cc(-n5cnnc5)ccc4Cl)c3)nc2c1	?	?	?	6.3	8.2µM*	?
OCc1nc2ccccc2n1CCCOc1ccc(Br)cc1	-3.0%	-1.5%	13.6%	6.8	22.8%	.
Cc1cc(C)c(C)c(OCC(=O)NCC2CCCO2)c1 (stereo not drawn)	-9.7%	-2.3%	-28.5%	-11.7	-185.0%[0.0737 µM]	6.2%
CCOC(=O)c1ccc(NC(=S)NCc2ccccc2)cc1	?	4.3%	14.1µM*	-6.5	?	19.2%
COc1ccc(C(=O)NC(=S)N2CCOCC2)cc1OC	?	-0.6%	11.2µM*	44.2	1.1%	-21.4%
O=C(Cn1c(-c2ccccn2)nc2ccccc21)N/N=C/c1cccnc1	11.2%	-11.8%	-16.8%	15.9	?	?
Cc1csc(=N)n1-c1ccc(Cl)cc1	11.2µM*	0.5%	?	-10.6	3.2%	?
COc1ccc(S(=O)(=O)N2CCOC23CCN(S(=O)(=O)c2ccc(C)cc2)CC3)cc1	.	?	.	3.9	?	?
O=C1c2ccccc2NC(c2cnc3ccccc3n2)N1O (stereo not drawn)	?	-3.7%	10µM*	-24.5	3.1%	?
CCCN1CNc2c(c(=O)[nH]c(=S)n2CCCc2ccccc2)C1	.	.	.	11.2	.	.
CCc1c(C(=O)NNC(=S)NCc2ccccc2)csc1C	-15.4%	-4.6%	6.31µM*	18.1	-1.6%	-0.9%
COc1cc(C(=O)NCC(=O)N/N=C/c2ccccn2)cc(OC)c1OC	1.9%	-7.2%	2.5%	-19.9	-1.6%	-23.2%
